Data published in publication PMC9911399, “Two distinct binding modes provide the RNA-binding protein RbFox with extraordinary sequence specificity”.
Numbering of substitutions follows the chain as printed; changes in the protein carry UniProt numbers. The full ranking holds about 16,000 sequences; the median of “ka relative to ugcaugu” is about 0.096, and the highest 2% start at about 0.35. What follows is part of a selection rich in the highest values, with near analogues and random picks from the rest.

T1: RBFOX1 RRM RbFoxmut (Fox-RRM*) (Homo sapiens, UniProt Q9NWB1 109-208, R118D;E147R;N151S;E152T)
T1 sequence: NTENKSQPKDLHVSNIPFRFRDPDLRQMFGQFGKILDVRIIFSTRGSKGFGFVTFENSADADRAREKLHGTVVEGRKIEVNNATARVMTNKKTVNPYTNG

B1: ACGUGUG (DNA:RNA)
RNA: GGGAGACCGGAAUUCAGAUUGUCCACGUGUGUUAAAUCCCGUCGUAGCCACCA
DNA 1: CAATCTGAATTCCGGTCTCCC
DNA 2: TGGTGGCTACGACGGGATT
B2: CCCUACC (DNA:RNA)
RNA: B1 RNA with A25C, G27C, G29A, U30C, G31C
DNA 1: CAATCTGAATTCCGGTCTCCC
DNA 2: TGGTGGCTACGACGGGATT
B3: UAUCCCC (DNA:RNA)
RNA: GGGAGACCGGAAUUCAGAUUGUCCUAUCCCCUUAAAUCCCGUCGUAGCCACCA
DNA 1: CAATCTGAATTCCGGTCTCCC
DNA 2: TGGTGGCTACGACGGGATT
B4: AUUUAGC (DNA:RNA)
RNA: B1 RNA with C26U, G27U, G29A, U30G, G31C
DNA 1: CAATCTGAATTCCGGTCTCCC
DNA 2: TGGTGGCTACGACGGGATT
B5: CCCGUAG (DNA:RNA)
RNA: B1 RNA with A25C, G27C, U28G, G29U, U30A
DNA 1: CAATCTGAATTCCGGTCTCCC
DNA 2: TGGTGGCTACGACGGGATT
B6: CCUGGAG (DNA:RNA)
RNA: B1 RNA with A25C, G27U, U28G, U30A
DNA 1: CAATCTGAATTCCGGTCTCCC
DNA 2: TGGTGGCTACGACGGGATT
B7: GCAGUAG (DNA:RNA)
RNA: B1 RNA with A25G, G27A, U28G, G29U, U30A
DNA 1: CAATCTGAATTCCGGTCTCCC
DNA 2: TGGTGGCTACGACGGGATT
B8: CAGGUCU (DNA:RNA)
RNA: B3 RNA with U25C, U27G, C28G, C29U, C31U
DNA 1: CAATCTGAATTCCGGTCTCCC
DNA 2: TGGTGGCTACGACGGGATT
B9: CAUUAAC (DNA:RNA)
RNA: B3 RNA with U25C, C28U, C29A, C30A
DNA 1: CAATCTGAATTCCGGTCTCCC
DNA 2: TGGTGGCTACGACGGGATT
B10: UGCAUCG (DNA:RNA)
RNA: B3 RNA with A26G, U27C, C28A, C29U, C31G
DNA 1: CAATCTGAATTCCGGTCTCCC
DNA 2: TGGTGGCTACGACGGGATT
B11: UGCACCC (DNA:RNA)
RNA: B3 RNA with A26G, U27C, C28A
DNA 1: CAATCTGAATTCCGGTCTCCC
DNA 2: TGGTGGCTACGACGGGATT
B12: UGCGUCC (DNA:RNA)
RNA: B3 RNA with A26G, U27C, C28G, C29U
DNA 1: CAATCTGAATTCCGGTCTCCC
DNA 2: TGGTGGCTACGACGGGATT
B13: UGCAUAG (DNA:RNA)
RNA: B1 RNA with A25U, C26G, G27C, U28A, G29U, U30A
DNA 1: CAATCTGAATTCCGGTCTCCC
DNA 2: TGGTGGCTACGACGGGATT
B14: UUCAUGC (DNA:RNA)
RNA: B3 RNA with A26U, U27C, C28A, C29U, C30G
DNA 1: CAATCTGAATTCCGGTCTCCC
DNA 2: TGGTGGCTACGACGGGATT
B15: UGCAUUG (DNA:RNA)
RNA: B1 RNA with A25U, C26G, G27C, U28A, G29U
DNA 1: CAATCTGAATTCCGGTCTCCC
DNA 2: TGGTGGCTACGACGGGATT
B16: UGCAUCC (DNA:RNA)
RNA: B3 RNA with A26G, U27C, C28A, C29U
DNA 1: CAATCTGAATTCCGGTCTCCC
DNA 2: TGGTGGCTACGACGGGATT
B17: UGCAUUC (DNA:RNA)
RNA: B3 RNA with A26G, U27C, C28A, C29U, C30U
DNA 1: CAATCTGAATTCCGGTCTCCC
DNA 2: TGGTGGCTACGACGGGATT
B18: UGCAUAC (DNA:RNA)
RNA: B3 RNA with A26G, U27C, C28A, C29U, C30A
DNA 1: CAATCTGAATTCCGGTCTCCC
DNA 2: TGGTGGCTACGACGGGATT
B19: UGCUGCA (DNA:RNA)
RNA: B1 RNA with A25U, C26G, G27C, U30C, G31A
DNA 1: CAATCTGAATTCCGGTCTCCC
DNA 2: TGGTGGCTACGACGGGATT
B20: UGCAUGC (DNA:RNA)
RNA: B3 RNA with A26G, U27C, C28A, C29U, C30G
DNA 1: CAATCTGAATTCCGGTCTCCC
DNA 2: TGGTGGCTACGACGGGATT
B21: GUCCUGC (DNA:RNA)
RNA: B3 RNA with U25G, A26U, U27C, C29U, C30G
DNA 1: CAATCTGAATTCCGGTCTCCC
DNA 2: TGGTGGCTACGACGGGATT

Molecular target: T1, RBFOX1 RRM RbFoxmut (Fox-RRM*)
Assay: EMSA; HiTS-Eq, 1 nM pool, 10 min; buffer printed only for the single-RNA assays: 10 mM Tris pH 7.5, 150 mM NaCl, 3.4 mM EDTA, 0.001% NP-40, 30 C
Conditions: tags: His6 N-terminal (pET28a); label: 5' 32P
How it was run: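 Purified RbFox RRM (wild type or mutant) was equilibrated for 10 min in 50 µL with 1 nM of a 5′-radiolabelled pool of RNA with 7 randomized nucleotides, its flanks annealed to DNA oligonucleotides, across increasing protein concentrations. Free RNA was separated by 8% native PAGE, excised, reverse-transcribed, PCR-barcoded and sequenced on an Illumina HiSeq 2500. Relative association constants came from read-count changes of each variant against the control reaction, normalised to the cognate motif.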

Row | Binder | binding signal
1 | B1 | 0.203 KA relative to UGCAUGU
2 | B2 | 0.0909 KA relative to UGCAUGU
3 | B3 | 0.0611 KA relative to UGCAUGU
4 | B4 | 0.134 KA relative to UGCAUGU
5 | B5 | 0.101 KA relative to UGCAUGU
6 | B6 | 0.113 KA relative to UGCAUGU
7 | B7 | 0.122 KA relative to UGCAUGU
8 | B8 | 0.0783 KA relative to UGCAUGU
9 | B9 | 0.113 KA relative to UGCAUGU
10 | B10 | 0.922 KA relative to UGCAUGU
11 | B11 | 0.127 KA relative to UGCAUGU
12 | B12 | 0.091 KA relative to UGCAUGU
13 | B13 | 0.146 KA relative to UGCAUGU
14 | B14 | 0.13 KA relative to UGCAUGU
15 | B15 | 0.494 KA relative to UGCAUGU
16 | B16 | 0.421 KA relative to UGCAUGU
17 | B17 | 0.13 KA relative to UGCAUGU
18 | B18 | 0.161 KA relative to UGCAUGU
19 | B19 | 0.251 KA relative to UGCAUGU
20 | B20 | 1.29 KA relative to UGCAUGU
21 | B21 | 0.104 KA relative to UGCAUGU
